MenB inh: inhibitors of Mycobacterium tuberculosis MenB enzyme. P9WNP5. MenB enzyme assay, absorbance read-out. inhibition, % (concentration not given with the values). 100,000 compounds, 0.43% hits. AID 540299; in the data active means inhibition above about 21%, passing the limit was not always enough
AID504770: growth inhibitors of E. coli YBA685 in a screen for V. cholerae RctB (chromosome II replication) inhibitors | E. coli YBA685 rctB-dependent plasmid, OD600 growth, 3 h; hits give low values | z-score (no concentration beside the values) | 130,000 compounds, 0.27% hits | AID 504770; in the data active means z-score below about -2, passing the limit was not always enough
MbtI inh: blocks the Mycobacterium tuberculosis siderophore enzyme MbtI; P9WFX0; purified MbtI enzyme, fluorescence intensity read-out; inhibition, % (no concentration beside the values); 100,000 compounds, 0.89% hits; AID 493033; in the data active means inhibition mostly above about 56%, no sharp cut-off; inactive means mostly below about 77%
Polio RdRp inh: poliovirus RNA polymerase inhibition; % elongation, % (compound at 16.7 µg/mL); 150,000 compounds, 0.66% hits; P03300; poliovirus polymerase elongation, fluorescence polarization; hits give low values; in the data active means % elongation below about 90%
Target sequence (P03300 1749-2209 limits assumed): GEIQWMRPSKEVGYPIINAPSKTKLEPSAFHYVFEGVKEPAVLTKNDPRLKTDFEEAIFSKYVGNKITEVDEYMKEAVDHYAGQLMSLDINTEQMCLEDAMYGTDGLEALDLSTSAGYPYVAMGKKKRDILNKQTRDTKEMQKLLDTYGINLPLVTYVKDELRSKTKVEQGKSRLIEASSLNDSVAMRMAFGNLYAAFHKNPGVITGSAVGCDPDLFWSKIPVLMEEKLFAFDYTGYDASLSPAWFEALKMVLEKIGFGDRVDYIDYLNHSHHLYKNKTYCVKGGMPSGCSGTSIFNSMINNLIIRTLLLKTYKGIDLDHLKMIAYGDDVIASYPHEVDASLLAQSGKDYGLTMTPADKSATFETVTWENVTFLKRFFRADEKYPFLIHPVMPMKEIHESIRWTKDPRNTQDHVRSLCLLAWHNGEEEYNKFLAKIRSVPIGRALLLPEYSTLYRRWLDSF
Each line names hits and unclear results; the compound was inactive in the other large screens. An excerpt weighted towards active compounds, which were near 1.5% of everything screened.

COC(=O)C(C#N)c1nc2ccccc2nc1N1CCN(c2ccc(F)cc2)CC1 (configuration not stated)	none
CCS(=O)(=O)NCC1COC2(CCCCC2)O1 (configuration not stated)	none
Cc1cc(C)n(C(=O)c2cccs2)n1	none
COc1ccc(S(=O)(=O)c2c(SC)nn(C)c2N)cc1	none
Oc1cc(Cl)c(Cl)cc1O	AID504770 -3.5, MbtI inh 102
Cc1[nH]nc(-c2ccc(S(=O)(=O)N3CCc4ccccc43)s2)c1C	none
COc1ccc(C2CC(=O)N3CN(C4CCCCC4)CSC3=C2C#N)c(OC)c1 (configuration not stated)	Polio RdRp inh 54.0 (no result: MenB inh, AID504770, MbtI inh)
COc1ccc(CNc2ccc(F)cc2C)c2ccccc12	none
CC(C)(C)c1ccc(-c2cc3ncc(-c4ccccc4)c(N)n3n2)cc1	AID504770 -2.3
COC(=O)c1cc2nc(-c3ccc(F)cc3)cc(C(F)(F)F)n2n1	Polio RdRp inh 87.0 (no result: MbtI inh)
C=CCSC1=C(C#N)C(c2ccccc2OC)C(C#N)C(=O)N1 (configuration not stated)	none
N#CSCC(=O)c1ccccc1	AID504770 -3.6 (no result: MenB inh, MbtI inh, Polio RdRp inh)
CCN(CC)C(=O)COc1ccc2c(CC(=O)O)coc2c1	AID504770 -2.6
S=c1[nH]cc2ccccn12	none
COc1ccc(N2CCN(S(C)(=O)=O)CC2)cc1	MenB inh 40
COCCn1c(C)cc(/C=N/n2c(C)nc3ccccc3c2=O)c1C	none
Cc1cc(C)n(/N=C2/C(=O)Nc3ccc(Br)cc32)c(=O)c1C#N	none
N#Cc1c(N)[n+]([O-])c2ccccc2[n+]1[O-]	AID504770 -4.4
O=c1[nH]c2cc(C(F)(F)F)ccc2n(CCNc2ncc(C(F)(F)F)cc2Cl)c1=O	none (no result: MenB inh, MbtI inh, Polio RdRp inh)
c1ccc(-c2csc(N3CCNCC3)n2)cc1	none (no result: MenB inh, Polio RdRp inh)
COc1cccc2c(C)cc(=O)[nH]c12	none (no result: MenB inh)
NC(=O)c1ccc(N(S(=O)(=O)C(F)(F)F)S(=O)(=O)C(F)(F)F)cc1	none
c1ccc(-c2nnc(-c3cccnc3)nc2-c2ccccc2)cc1	none
CC1CC(C)CN(S(=O)(=O)c2ccc3nnn(O)c3c2)C1 (configuration not stated)	none
CC(C)CC(NC(=O)c1ccc(Cl)cc1Cl)C(=O)N1CCN(c2ncccn2)CC1 (configuration not stated)	none
O=C1NC(=O)/C(=C\c2ccccc2C(F)(F)F)S1	MbtI inh 100
CCC(=O)NC(=S)c1c(C)nc2sccn12	Polio RdRp inh 57
Nc1nnc2cc(C(=O)c3cc(F)ccc3O)cnn12	none
Cc1ccc(O)c(C(=O)c2cnn3c(N)nnc3c2)c1	Polio RdRp inh 64.0
CC(O)CNCc1ccc(-c2ccccc2)o1 (configuration not stated)	none
CC1CCC(NC(=O)Nc2cn(C)c(=O)c3ccccc23)CC1 (configuration not stated)	none
Cc1cc(C)cc(OCc2cc(=O)n3c4c(sc3n2)CCCC4)c1	Polio RdRp inh 78 (no result: MenB inh, AID504770, MbtI inh)
O=C(Oc1cccc2cccnc12)c1cccc(F)c1	none (no result: MenB inh, Polio RdRp inh)
N#CCc1ccc(OC(F)F)cc1	Polio RdRp inh 31
CC(=O)Nc1sc2c(c1-c1nsc(=O)o1)CCCC2	Polio RdRp inh 82.0 (no result: MbtI inh)
COc1cccc(C2C(C#N)=C(N)Oc3c2c(=O)n(C)c(=O)n3C)c1 (configuration not stated)	none
CCN(CC)C(=O)NCC12CC3CC(CC(C3)C1)C2	none
c1c(SSc2cn3c(n2)CCC3)nc2n1CCC2	MbtI inh 93
c1cc2c(cc1N1CCNCC1)OCCO2	none
Cn1c(CCC(=O)NCc2ccc(F)cc2)nc2cc(S(=O)(=O)N3CCCCC3)ccc21	none (no result: Polio RdRp inh)
CCc1ccc(NC(=O)CSc2nc3n[nH]c(C)c3c(=N)n2-c2ccc(C)cc2)cc1	Polio RdRp inh 86.0 (no result: MenB inh, AID504770, MbtI inh)
O=C(O)CCC(=O)N1CC(=O)Nc2ccccc21	none (no result: MbtI inh)
C=CCNC(=S)C(=O)Nc1ccccc1	Polio RdRp inh 81.0 (no result: MbtI inh)
O=C1NC(=S)C(=C2CCCC2)S1	MbtI inh 77
O=C(Oc1nsnc1N1CCOCC1)N1CCCCC1	none
O=C(O)c1ccc2nc(-c3cc4cccc(O)c4oc3=O)[nH]c2c1	Polio RdRp inh 79 (no result: MenB inh, AID504770, MbtI inh)
Nc1cc(Cl)c(N2CCOCC2)cc1N1CCOCC1	none (no result: MenB inh, MbtI inh, Polio RdRp inh)
CC1CCc2c(sc3nc(C(C)C)n4c(SCC(=O)NCc5ccco5)nnc4c23)C1 (configuration not stated)	MenB inh 27
Cc1ccccc1Nc1nc(N)nc(COC(=O)Cc2c[nH]c3ccccc23)n1	none
CNc1ccccc1C(=O)OCC(=O)c1ccccc1	AID504770 -3.25
CCN(CC)S(=O)(=O)c1ccc(Cl)c(C(=O)Oc2ccc(C)c(C)c2)c1	Polio RdRp inh 45
CC1=CC(=O)C(CCOCCC2=CC(=O)C(C)=CC2=O)=CC1=O	MbtI inh 100
COc1cccc(COCC(O)CN2CCC(C(N)=O)CC2)c1 (configuration not stated)	MbtI inh 99.1
O=C(Oc1cccc2cccnc12)c1cc(C(F)(F)F)cc(C(F)(F)F)c1	AID504770 -3.2
